# Test results published in publication PMC7862700, “An all-to-all approach to the identification of sequence-specific readers for epigenetic DNA modifications on cytosine”.
# Legend:
# Experiment in all cases: DAPPL (digital affinity profiling via proximity ligation, sequencing); 10 mM Tris-HCl pH 7.5, 50 mM NaCl, 1 mM DTT, 4% glycerol, room temperature, 30 min; GST-TFs on glutathione beads, 16-mer random dsDNA library, 0.1% formaldehyde crosslink after washing; high values mean tight binding
# [1] = biological target: T1, FLI1 (Homo sapiens, UniProt Q01543 1-452); conditions: protein: recombinant; tags: N-terminal GST; dsDNA, one strand shown
# T1 sequence: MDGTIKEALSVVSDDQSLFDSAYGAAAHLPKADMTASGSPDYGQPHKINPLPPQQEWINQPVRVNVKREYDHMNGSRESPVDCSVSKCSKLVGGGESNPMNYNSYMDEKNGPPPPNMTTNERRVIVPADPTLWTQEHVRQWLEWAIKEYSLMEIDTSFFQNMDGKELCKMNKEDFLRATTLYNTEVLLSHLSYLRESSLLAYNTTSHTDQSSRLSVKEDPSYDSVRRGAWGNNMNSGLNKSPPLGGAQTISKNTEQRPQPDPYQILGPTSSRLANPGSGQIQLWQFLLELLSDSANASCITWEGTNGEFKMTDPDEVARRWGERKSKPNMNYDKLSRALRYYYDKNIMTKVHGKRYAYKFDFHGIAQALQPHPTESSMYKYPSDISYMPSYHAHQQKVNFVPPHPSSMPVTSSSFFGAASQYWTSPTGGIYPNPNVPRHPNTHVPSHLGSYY
# Summary of the method: (§1)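 Binding signal is defined as a hexamer's read frequency for one factor over its frequency for the tag-only sample. To obtain reads, GST-fused human transcription factors were expressed in yeast, captured on glutathione beads, barcoded with DNA and pooled with that sample. Pools met 200 nmole of a 16-mer random double-stranded DNA library in Tris/NaCl/DTT/glycerol buffer for 30 min at room temperature before washing, 0.1% formaldehyde crosslinking, proximity ligation (BsaI/T4 ligase, 1 h, 37 °C), PCR and Illumina NextSeq500 sequencing.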
# [2] = biological target: T2, ELK1 (Homo sapiens, UniProt P19419 1-428); conditions: protein: recombinant; tags: N-terminal GST; dsDNA, one strand shown
# T2 sequence: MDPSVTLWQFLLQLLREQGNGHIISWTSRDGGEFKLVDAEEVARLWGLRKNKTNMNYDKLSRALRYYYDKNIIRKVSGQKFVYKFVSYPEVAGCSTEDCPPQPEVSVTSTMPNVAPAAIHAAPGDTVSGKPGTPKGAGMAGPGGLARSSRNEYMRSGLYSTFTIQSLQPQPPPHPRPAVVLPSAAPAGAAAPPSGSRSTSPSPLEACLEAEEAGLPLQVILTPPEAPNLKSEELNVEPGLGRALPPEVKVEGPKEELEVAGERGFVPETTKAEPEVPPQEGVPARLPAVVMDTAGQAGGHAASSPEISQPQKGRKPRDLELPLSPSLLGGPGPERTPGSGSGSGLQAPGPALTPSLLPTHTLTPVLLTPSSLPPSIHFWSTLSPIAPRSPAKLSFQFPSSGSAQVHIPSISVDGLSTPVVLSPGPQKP
# Summary of the method: as §1
# [3] = biological target: T3, GABPA (Homo sapiens, UniProt Q06546 1-454); conditions: protein: recombinant; tags: N-terminal GST; dsDNA, one strand shown
# T3 sequence: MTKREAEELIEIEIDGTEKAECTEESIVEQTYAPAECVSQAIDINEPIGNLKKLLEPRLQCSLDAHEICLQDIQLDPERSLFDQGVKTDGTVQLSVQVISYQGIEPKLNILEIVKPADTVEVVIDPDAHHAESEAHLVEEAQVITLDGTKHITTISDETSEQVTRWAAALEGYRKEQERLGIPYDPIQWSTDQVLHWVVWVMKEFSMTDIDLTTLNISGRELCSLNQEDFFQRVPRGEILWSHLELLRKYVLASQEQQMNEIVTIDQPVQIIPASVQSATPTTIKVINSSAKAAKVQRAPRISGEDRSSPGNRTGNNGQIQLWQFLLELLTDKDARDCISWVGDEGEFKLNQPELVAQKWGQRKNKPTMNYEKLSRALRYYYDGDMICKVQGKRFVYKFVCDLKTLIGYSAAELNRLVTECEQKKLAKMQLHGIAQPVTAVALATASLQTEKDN
# Summary of the method: as §1
# [4] = biological target: T4, ERG (Homo sapiens, UniProt P11308 1-479); conditions: protein: recombinant; tags: N-terminal GST; dsDNA, one strand shown
# T4 sequence: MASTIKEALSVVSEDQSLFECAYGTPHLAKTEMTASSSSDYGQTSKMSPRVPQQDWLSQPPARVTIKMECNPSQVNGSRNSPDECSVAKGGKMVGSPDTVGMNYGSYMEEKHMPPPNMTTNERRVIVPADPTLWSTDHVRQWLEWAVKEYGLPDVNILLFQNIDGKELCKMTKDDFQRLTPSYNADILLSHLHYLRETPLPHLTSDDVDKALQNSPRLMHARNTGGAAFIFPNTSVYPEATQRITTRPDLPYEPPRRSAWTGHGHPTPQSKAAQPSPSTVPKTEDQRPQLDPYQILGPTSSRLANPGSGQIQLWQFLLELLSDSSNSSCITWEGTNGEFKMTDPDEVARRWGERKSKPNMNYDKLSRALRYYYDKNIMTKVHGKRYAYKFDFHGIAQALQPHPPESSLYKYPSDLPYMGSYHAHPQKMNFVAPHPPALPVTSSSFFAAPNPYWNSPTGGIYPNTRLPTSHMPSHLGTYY
# Summary of the method: as §1
# [5] = biological target: ELF1 (Homo sapiens, UniProt P32519 1-619); conditions: protein: recombinant; tags: N-terminal GST; dsDNA, one strand shown
# Chain of ELF1 (P32519 whole entry): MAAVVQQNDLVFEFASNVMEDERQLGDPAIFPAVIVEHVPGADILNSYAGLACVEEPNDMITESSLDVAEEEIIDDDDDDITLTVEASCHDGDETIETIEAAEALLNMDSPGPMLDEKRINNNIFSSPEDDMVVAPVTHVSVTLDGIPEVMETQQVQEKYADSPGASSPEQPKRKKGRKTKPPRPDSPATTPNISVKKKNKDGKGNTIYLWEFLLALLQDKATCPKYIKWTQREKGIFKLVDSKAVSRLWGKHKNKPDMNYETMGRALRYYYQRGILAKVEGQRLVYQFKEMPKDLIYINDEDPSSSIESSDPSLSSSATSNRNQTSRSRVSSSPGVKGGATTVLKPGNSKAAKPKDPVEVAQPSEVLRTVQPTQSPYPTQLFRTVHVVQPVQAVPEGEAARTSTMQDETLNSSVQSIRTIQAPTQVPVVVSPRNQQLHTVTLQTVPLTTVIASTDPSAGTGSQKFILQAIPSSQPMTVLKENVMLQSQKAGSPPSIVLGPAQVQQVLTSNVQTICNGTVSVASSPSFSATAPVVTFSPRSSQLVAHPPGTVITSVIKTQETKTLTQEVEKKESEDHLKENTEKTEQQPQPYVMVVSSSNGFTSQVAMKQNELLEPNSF
# Summary of the method: as §1
# [6] = biological target: T5, EHF (Homo sapiens, UniProt Q9NZC4 1-300); conditions: protein: recombinant; tags: N-terminal GST; dsDNA, one strand shown
# T5 sequence: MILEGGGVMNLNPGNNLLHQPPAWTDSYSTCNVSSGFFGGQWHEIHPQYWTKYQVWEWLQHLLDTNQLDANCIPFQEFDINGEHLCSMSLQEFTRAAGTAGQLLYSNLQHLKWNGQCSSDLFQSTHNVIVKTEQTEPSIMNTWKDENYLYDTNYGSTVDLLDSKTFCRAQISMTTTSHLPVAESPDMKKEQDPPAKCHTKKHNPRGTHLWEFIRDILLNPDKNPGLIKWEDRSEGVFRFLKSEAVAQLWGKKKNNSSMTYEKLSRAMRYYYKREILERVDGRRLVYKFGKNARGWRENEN
# Summary of the method: as §1
# [7] = biological target: SPI1 (Homo sapiens, UniProt P17947 1-270); conditions: protein: recombinant; tags: N-terminal GST; dsDNA, one strand shown
# Summary of the method: as §1
# [8] = biological target: SPIB (Homo sapiens, UniProt Q01892 1-262); conditions: protein: recombinant; tags: N-terminal GST; dsDNA, one strand shown
# Chain of SPIB (Q01892 whole entry): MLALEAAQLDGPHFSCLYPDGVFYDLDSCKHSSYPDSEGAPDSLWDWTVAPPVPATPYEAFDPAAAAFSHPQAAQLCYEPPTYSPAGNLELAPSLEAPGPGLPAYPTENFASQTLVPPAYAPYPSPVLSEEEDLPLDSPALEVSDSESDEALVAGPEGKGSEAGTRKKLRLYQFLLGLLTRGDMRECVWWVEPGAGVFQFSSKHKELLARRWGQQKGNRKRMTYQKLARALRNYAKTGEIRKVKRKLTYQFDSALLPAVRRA
# Summary of the method: as §1
# [9] = biological target: T6, ELK3 (Homo sapiens, UniProt P41970 1-407); conditions: protein: recombinant; tags: N-terminal GST; dsDNA, one strand shown
# T6 sequence: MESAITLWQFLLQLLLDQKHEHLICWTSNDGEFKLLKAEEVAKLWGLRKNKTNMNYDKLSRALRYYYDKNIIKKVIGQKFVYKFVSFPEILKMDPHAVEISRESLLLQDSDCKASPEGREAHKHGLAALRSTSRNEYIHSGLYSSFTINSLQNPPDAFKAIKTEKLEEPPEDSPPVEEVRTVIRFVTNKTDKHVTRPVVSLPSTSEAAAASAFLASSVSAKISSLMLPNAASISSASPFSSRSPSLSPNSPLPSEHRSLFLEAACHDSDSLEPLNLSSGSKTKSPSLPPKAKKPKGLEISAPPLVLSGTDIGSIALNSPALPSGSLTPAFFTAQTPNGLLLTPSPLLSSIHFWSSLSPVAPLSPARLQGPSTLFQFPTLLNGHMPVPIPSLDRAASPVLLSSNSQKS
# Summary of the method: as §1
# [10] = biological target: T7, FEV (Homo sapiens, UniProt Q99581 1-238); conditions: protein: recombinant; tags: N-terminal GST; dsDNA, one strand shown
# T7 sequence: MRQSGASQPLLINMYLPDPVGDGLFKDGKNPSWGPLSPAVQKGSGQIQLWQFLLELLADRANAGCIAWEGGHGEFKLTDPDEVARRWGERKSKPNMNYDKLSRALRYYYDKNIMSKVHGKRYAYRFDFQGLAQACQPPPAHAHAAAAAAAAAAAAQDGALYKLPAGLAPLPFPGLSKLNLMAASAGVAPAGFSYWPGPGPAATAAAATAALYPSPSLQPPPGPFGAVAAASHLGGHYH
# Summary of the method: as §1
# [11] = biological target: ETV5 (Homo sapiens, UniProt P41161 1-510); conditions: protein: recombinant; tags: N-terminal GST; dsDNA, one strand shown
# Chain of ETV5 (P41161 whole entry): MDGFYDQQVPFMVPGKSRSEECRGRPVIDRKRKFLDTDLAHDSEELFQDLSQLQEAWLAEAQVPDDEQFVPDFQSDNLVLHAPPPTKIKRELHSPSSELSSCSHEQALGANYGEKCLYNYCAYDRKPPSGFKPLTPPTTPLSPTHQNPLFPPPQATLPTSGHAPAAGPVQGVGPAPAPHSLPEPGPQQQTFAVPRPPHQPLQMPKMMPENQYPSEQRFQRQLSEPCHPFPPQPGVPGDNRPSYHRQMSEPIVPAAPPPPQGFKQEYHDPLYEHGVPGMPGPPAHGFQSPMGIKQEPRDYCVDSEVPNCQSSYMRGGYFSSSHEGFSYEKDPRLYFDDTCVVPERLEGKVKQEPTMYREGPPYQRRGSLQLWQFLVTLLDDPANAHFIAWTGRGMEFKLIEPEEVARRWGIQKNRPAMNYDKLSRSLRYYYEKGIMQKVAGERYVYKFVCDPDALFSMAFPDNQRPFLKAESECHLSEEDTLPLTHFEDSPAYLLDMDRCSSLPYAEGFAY
# Summary of the method: as §1
# [12] = biological target: HSF1 (Homo sapiens, UniProt Q00613 1-529); conditions: protein: recombinant; tags: N-terminal GST; chain copies: 3; dsDNA, one strand shown
# Chain of HSF1 (Q00613 whole entry): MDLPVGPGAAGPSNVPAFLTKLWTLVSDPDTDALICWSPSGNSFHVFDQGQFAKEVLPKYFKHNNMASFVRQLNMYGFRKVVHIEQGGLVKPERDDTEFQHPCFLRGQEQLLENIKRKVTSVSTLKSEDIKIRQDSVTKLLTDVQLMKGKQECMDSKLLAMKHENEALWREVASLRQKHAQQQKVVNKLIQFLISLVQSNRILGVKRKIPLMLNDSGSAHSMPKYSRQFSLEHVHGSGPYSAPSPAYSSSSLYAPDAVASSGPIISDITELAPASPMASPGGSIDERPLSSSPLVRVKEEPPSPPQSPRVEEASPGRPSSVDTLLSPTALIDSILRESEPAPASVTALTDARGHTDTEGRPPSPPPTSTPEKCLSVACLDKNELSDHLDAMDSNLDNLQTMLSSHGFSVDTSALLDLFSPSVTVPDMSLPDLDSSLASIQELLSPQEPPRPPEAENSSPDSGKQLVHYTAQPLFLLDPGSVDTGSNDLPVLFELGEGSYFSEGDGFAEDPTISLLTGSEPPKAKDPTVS
# Summary of the method: as §1
# [13] = biological target: T8, SPIC (Homo sapiens, UniProt Q8N5J4 1-248); conditions: protein: recombinant; tags: N-terminal GST; dsDNA, one strand shown
# T8 sequence: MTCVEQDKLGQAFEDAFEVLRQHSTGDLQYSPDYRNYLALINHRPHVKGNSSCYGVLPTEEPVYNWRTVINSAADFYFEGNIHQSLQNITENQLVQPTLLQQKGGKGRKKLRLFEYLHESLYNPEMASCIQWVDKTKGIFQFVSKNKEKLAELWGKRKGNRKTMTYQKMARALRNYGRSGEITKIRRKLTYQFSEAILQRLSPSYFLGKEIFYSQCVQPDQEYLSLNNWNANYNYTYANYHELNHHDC
# Summary of the method: as §1
# [14] = biological target: ELF4 (Homo sapiens, UniProt Q99607 1-663); conditions: protein: recombinant; tags: N-terminal GST; dsDNA, one strand shown
# Chain of ELF4 (Q99607 whole entry): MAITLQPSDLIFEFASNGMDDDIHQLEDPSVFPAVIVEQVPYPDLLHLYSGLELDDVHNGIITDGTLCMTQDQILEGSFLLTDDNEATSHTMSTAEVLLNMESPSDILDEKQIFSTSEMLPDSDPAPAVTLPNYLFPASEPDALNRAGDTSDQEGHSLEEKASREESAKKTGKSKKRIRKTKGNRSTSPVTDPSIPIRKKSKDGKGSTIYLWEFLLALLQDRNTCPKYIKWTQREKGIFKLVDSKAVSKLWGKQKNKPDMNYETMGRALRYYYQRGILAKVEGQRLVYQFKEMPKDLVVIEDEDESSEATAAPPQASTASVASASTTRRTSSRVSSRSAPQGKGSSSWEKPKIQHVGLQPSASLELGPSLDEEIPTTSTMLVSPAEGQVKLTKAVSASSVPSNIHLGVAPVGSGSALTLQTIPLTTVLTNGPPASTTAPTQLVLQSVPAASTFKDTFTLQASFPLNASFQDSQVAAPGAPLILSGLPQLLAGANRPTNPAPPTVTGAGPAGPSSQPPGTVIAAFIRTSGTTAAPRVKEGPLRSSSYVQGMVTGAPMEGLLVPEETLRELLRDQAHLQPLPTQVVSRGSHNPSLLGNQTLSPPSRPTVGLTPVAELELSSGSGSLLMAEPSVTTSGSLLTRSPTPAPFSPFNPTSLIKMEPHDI
# Summary of the method: as §1
# [15] = biological target: T9, ELK4 (Homo sapiens, UniProt P28324-2 1-405); conditions: protein: recombinant; tags: N-terminal GST; dsDNA, one strand shown
# T9 sequence: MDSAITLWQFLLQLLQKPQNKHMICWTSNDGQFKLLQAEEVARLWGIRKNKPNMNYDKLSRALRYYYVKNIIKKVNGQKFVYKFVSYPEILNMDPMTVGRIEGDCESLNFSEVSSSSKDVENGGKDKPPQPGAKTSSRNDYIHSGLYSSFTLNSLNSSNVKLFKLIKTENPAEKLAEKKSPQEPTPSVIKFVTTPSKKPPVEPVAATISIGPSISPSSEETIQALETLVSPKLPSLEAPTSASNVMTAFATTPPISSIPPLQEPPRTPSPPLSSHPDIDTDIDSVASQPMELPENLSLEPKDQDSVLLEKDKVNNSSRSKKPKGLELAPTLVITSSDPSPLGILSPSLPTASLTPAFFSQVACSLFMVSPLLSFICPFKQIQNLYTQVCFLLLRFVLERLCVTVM
# Summary of the method: as §1
# [16] = biological target: T10, ETV2 (Homo sapiens, UniProt O00321 1-342); conditions: protein: recombinant; tags: N-terminal GST; dsDNA, one strand shown
# T10 sequence: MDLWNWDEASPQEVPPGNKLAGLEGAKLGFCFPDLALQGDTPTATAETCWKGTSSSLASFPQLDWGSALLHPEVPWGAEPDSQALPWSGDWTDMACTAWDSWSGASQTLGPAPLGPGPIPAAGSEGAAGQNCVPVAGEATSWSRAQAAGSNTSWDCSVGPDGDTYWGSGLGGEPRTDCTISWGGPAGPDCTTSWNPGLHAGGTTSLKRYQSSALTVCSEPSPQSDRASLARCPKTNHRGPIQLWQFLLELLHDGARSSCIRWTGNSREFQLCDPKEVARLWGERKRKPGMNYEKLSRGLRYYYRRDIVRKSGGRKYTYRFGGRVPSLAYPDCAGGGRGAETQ
# Summary of the method: as §1
# [17] = biological target: CRX (Homo sapiens, UniProt O43186 1-299); conditions: protein: recombinant; tags: N-terminal GST; dsDNA, one strand shown
# Chain of CRX (O43186 whole entry): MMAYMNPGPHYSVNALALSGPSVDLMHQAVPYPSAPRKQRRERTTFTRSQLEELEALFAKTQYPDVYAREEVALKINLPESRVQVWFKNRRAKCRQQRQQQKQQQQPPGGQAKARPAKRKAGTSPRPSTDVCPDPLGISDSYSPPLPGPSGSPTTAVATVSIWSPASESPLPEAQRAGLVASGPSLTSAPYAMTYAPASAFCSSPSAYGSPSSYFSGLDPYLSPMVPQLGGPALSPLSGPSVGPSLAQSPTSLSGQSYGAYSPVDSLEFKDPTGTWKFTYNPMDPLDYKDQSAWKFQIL
# Summary of the method: as §1
# [18] = biological target: ETV1 (Homo sapiens, UniProt P50549 1-477); conditions: protein: recombinant; tags: N-terminal GST; dsDNA, one strand shown
# Chain of ETV1 (P50549 whole entry): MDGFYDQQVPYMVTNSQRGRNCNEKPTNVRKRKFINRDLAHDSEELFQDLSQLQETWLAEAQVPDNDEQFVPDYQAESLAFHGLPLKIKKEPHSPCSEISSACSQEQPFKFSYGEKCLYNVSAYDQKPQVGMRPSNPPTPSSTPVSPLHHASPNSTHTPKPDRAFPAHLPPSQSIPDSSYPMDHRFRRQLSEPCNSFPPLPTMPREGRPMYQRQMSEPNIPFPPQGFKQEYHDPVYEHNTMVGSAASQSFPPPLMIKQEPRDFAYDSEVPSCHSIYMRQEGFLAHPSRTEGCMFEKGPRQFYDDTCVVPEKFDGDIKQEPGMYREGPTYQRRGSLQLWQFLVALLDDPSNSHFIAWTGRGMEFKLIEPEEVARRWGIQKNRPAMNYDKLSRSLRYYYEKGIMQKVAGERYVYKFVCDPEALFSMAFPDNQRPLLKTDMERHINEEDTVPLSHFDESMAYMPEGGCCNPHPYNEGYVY
# Summary of the method: as §1
Sequence,binding signal [1],binding signal [2],binding signal [3],binding signal [4],binding signal [5],binding signal [6],binding signal [7],binding signal [8],binding signal [9],binding signal [10],binding signal [11],binding signal [12],binding signal [13],binding signal [14],binding signal [15],binding signal [16],binding signal [17],binding signal [18]
CGATAA,"1.12 fold enrichment (6-mer frequency, TF over GST control)","1.02 fold enrichment (6-mer frequency, TF over GST control)","1.06 fold enrichment (6-mer frequency, TF over GST control)","1.09 fold enrichment (6-mer frequency, TF over GST control)","1.08 fold enrichment (6-mer frequency, TF over GST control)","1.03 fold enrichment (6-mer frequency, TF over GST control)","1.08 fold enrichment (6-mer frequency, TF over GST control)","1.19 fold enrichment (6-mer frequency, TF over GST control)","1.2 fold enrichment (6-mer frequency, TF over GST control)","1.02 fold enrichment (6-mer frequency, TF over GST control)","1.04 fold enrichment (6-mer frequency, TF over GST control)","1.51 fold enrichment (6-mer frequency, TF over GST control)","1.12 fold enrichment (6-mer frequency, TF over GST control)","1.16 fold enrichment (6-mer frequency, TF over GST control)","1.1 fold enrichment (6-mer frequency, TF over GST control)","1.19 fold enrichment (6-mer frequency, TF over GST control)","1.75 fold enrichment (6-mer frequency, TF over GST control)","1.09 fold enrichment (6-mer frequency, TF over GST control)"
CTTGTT,"1.2 fold enrichment (6-mer frequency, TF over GST control)","1.18 fold enrichment (6-mer frequency, TF over GST control)","1.15 fold enrichment (6-mer frequency, TF over GST control)","1.26 fold enrichment (6-mer frequency, TF over GST control)","1.21 fold enrichment (6-mer frequency, TF over GST control)","1.31 fold enrichment (6-mer frequency, TF over GST control)","1.25 fold enrichment (6-mer frequency, TF over GST control)","1.29 fold enrichment (6-mer frequency, TF over GST control)","1.3 fold enrichment (6-mer frequency, TF over GST control)","1.15 fold enrichment (6-mer frequency, TF over GST control)","1.22 fold enrichment (6-mer frequency, TF over GST control)","1.09 fold enrichment (6-mer frequency, TF over GST control)","1.25 fold enrichment (6-mer frequency, TF over GST control)","1.22 fold enrichment (6-mer frequency, TF over GST control)","1.17 fold enrichment (6-mer frequency, TF over GST control)","1.14 fold enrichment (6-mer frequency, TF over GST control)","1.1 fold enrichment (6-mer frequency, TF over GST control)","1.31 fold enrichment (6-mer frequency, TF over GST control)"
